Measurements taken from PubChem BioAssay (NCATS).
Results filed as inconclusive are left out. The source made the active and inactive calls. Calls follow the shape of the full dose curve.

Assays:
[1] = Primary qHTS for inhibitors of SARS-S pseudo-typed particle cell entry (AID 1479145); also: nearly all actives have a fitted effect of over 45% in size; as to activity change, negative = inhibition: series mostly up to about 57 µM
[2] = Primary qHTS for Huh7 cytotoxicity: counterscreen for inhibitors of MERS-S pseudotyped particle cell entry (AID 1479147)
[3] = Primary qHTS for inhibitors of MERS-S pseudo-typed particle cell entry (AID 1479149); also: nearly all actives have a fitted effect of over 60% in size; as to activity change, negative = inhibition: series mostly up to about 57 µM
[4] = Primary qHTS for Vero E6 cytotoxicity: counterscreen for inhibitors of SARS-S pseudo-typed particle cell entry (AID 1479150)
% is scaled to controls: 0 for no effect and ±100 for the full control effect.

O=C(Cn1ccnc1[N+](=O)[O-])NCc1ccccc1
inactive: Potency [1] | Potency [2] | Potency [3] | Potency [4]

OC[C@H]1O[C@H](O[C@]2(CCl)O[C@H](CCl)[C@@H](O)[C@@H]2O)[C@H](O)[C@@H](O)[C@H]1Cl
inactive: Potency [1] | Potency [2] | Potency [3] | Potency [4]

O=C(O)COc1nn(Cc2ccccc2)c2ccccc12
inactive: Potency [1] | Potency [2] | Potency [3] | Potency [4]

CC(=O)OCC(COC(C)=O)OC(C)=O
inactive: Potency [1] | Potency [2] | Potency [3] | Potency [4]

Nc1nc2ccc(OC(F)(F)F)cc2s1
inactive: Potency [1] | Potency [2] | Potency [3] | Potency [4]

CC[N+](CC)(CCNC(=O)C(=O)NCC[N+](CC)(CC)Cc1ccccc1Cl)Cc1ccccc1Cl
inactive: Potency [1] | Potency [2] | Potency [3] | Potency [4]

Cc1ccccc1N1CCN(CCc2nnc3n2CCCC3)CC1
inactive: Potency [1] | Potency [2] | Potency [3] | Potency [4]

O=S(=O)(O)c1ccc(O)cc1
inactive: Potency [1] | Potency [2] | Potency [3] | Potency [4]

CCCCCC=CCC=CCCCCCCCC(=O)OCC
inactive: Potency [1] | Potency [2] | Potency [3] | Potency [4]

O=C(O)[C@@H](O)[C@H](O)[C@H](O)[C@@H](O)C(=O)O
inactive: Potency [1] | Potency [2] | Potency [3] | Potency [4]

CC(=O)O[C@@H]1C(=O)O[C@@H]2[C@H]1OC(=O)[C@@H]2OC(C)=O
inactive: Potency [1] | Potency [2] | Potency [3] | Potency [4]

CCOC(=O)O[C@]1(C(=O)OCCl)CC[C@H]2[C@@H]3CCC4=CC(=O)C=C[C@]4(C)[C@H]3[C@@H](O)C[C@@]21C
inactive: Potency [1] | Potency [2] | Potency [3] | Potency [4]

CCC[C@@H]1C[C@@H](C(=O)N[C@@H]([C@H]2O[C@H](SC)[C@H](O)[C@@H](O)[C@H]2O)[C@@H](C)O)N(C)C1
inactive: Potency [1] | Potency [2] | Potency [3] | Potency [4]

Nc1nc(-c2ccccc2)c(Br)c(=O)[nH]1
inactive: Potency [1] | Potency [2] | Potency [3] | Potency [4]

Cc1cc(O)cc(C)c1Cl
inactive: Potency [1] | Potency [2] | Potency [3] | Potency [4]

CCOC(=O)c1ccc(N)cc1
inactive: Potency [1] | Potency [2] | Potency [3] | Potency [4]

O=C(O)CCCCC(=O)O
inactive: Potency [1] | Potency [2] | Potency [3] | Potency [4]

Cc1nnc(SCC2=C(C(=O)O)N3C(=O)[C@@H](NC(=O)Cn4cnnn4)[C@H]3SC2)s1
inactive: Potency [1] | Potency [2] | Potency [3] | Potency [4]

O=S(=O)(O)c1ccc2nc(-c3ccccc3)[nH]c2c1
inactive: Potency [1] | Potency [2] | Potency [3] | Potency [4]

CO[C@@]1(NC(=O)CSC[C@@H](N)C(=O)O)C(=O)N2C(C(=O)O)=C(CSc3nnnn3C)CS[C@@H]21
inactive: Potency [1] | Potency [2] | Potency [3] | Potency [4]

COc1cc2c3cc1Oc1cc(ccc1O)C[C@@H]1c4c(cc(OC)c(O)c4Oc4ccc(cc4)C[C@@H]3N(C)CC2)CC[N+]1(C)C
inactive: Potency [1] | Potency [2] | Potency [3] | Potency [4]

CC(=O)OCC(=O)[C@@]1(O)CC[C@H]2[C@@H]3CCC4=CC(=O)C=C[C@]4(C)[C@@]3(F)[C@@H](O)C[C@@]21C
inactive: Potency [1] | Potency [2] | Potency [3] | Potency [4]

COC(=O)C1=C(C)NC(C)=C(C(=O)OCCc2ccc(N3CCN(C(c4ccccc4)c4ccccc4)CC3)cc2)C1c1cccc([N+](=O)[O-])c1 (stereo unspecified)
inactive: Potency [1] | Potency [2] | Potency [3] | Potency [4]

CCN1CCC[C@H]1CNC(=O)c1cc(S(N)(=O)=O)ccc1OC
inactive: Potency [1] | Potency [2] | Potency [3] | Potency [4]

NCCS(=O)(=O)O
inactive: Potency [1] | Potency [2] | Potency [3] | Potency [4]

CC(C)(C)NC[C@H](O)COc1nsnc1N1CCOCC1
inactive: Potency [1] | Potency [2] | Potency [3] | Potency [4]

CCOC(=O)c1ccccc1O
inactive: Potency [1] | Potency [2] | Potency [3] | Potency [4]

COc1ccc2cccc(CCNC(C)=O)c2c1
inactive: Potency [1] | Potency [2] | Potency [3] | Potency [4]

CC(C)(C)NCC(O)COc1cccc2c1C[C@H](O)[C@H](O)C2 (stereo partly specified)
inactive: Potency [1] | Potency [2] | Potency [3] | Potency [4]

O=C(c1ccccc1)c1ccccc1
inactive: Potency [1] | Potency [2] | Potency [3] | Potency [4]

CC(=O)OCC(=O)[C@@]1(O)CC[C@H]2[C@@H]3CCC4=CC(=O)CC[C@]4(C)[C@H]3C(=O)C[C@@]21C
inactive: Potency [1] | Potency [2] | Potency [3] | Potency [4]

CC(=O)NCc1c(I)c(NC(C)=O)c(I)c(C(=O)O)c1I
inactive: Potency [1] | Potency [2] | Potency [3] | Potency [4]

Nc1nc(=O)n([C@@H]2CS[C@H](CO)O2)cc1F
inactive: Potency [1] | Potency [2] | Potency [3] | Potency [4]

O=C(O)CSCC(=O)NC1CCSC1=O (stereo unspecified)
inactive: Potency [1] | Potency [2] | Potency [3] | Potency [4]

Cc1cccc(C)c1NC(=O)CC12CCCN1CCC2
inactive: Potency [1] | Potency [2] | Potency [3] | Potency [4]

CCN1CCN(C(=O)N[C@@H](C(=O)N[C@@H]2C(=O)N3[C@@H]2SC(C)(C)[C@H]3C(=O)O)c2ccccc2)C(=O)C1=O
inactive: Potency [1] | Potency [2] | Potency [3] | Potency [4]

OCCOCCN1CCN(C2=Nc3ccccc3Sc3ccccc32)CC1
inactive: Potency [1] | Potency [2] | Potency [3] | Potency [4]

CC(CSC(=O)c1ccccc1)C(=O)N1C[C@@H](Sc2ccccc2)C[C@H]1C(=O)O (stereo partly specified)
inactive: Potency [1] | Potency [2] | Potency [3] | Potency [4]

O=C1c2ccccc2C(=O)c2c1ccc(O)c2O
inactive: Potency [1] | Potency [2] | Potency [3] | Potency [4]

CCCCOC(=O)c1ccc(O)cc1
inactive: Potency [1] | Potency [2] | Potency [3] | Potency [4]

CCN1CCCC1CNC(=O)c1cc(S(=O)(=O)CC)c(N)cc1OC (stereo unspecified)
inactive: Potency [1] | Potency [2] | Potency [3] | Potency [4]

Cc1cc(O)c2c(O)c3c(O)cccc3cc2c1
inactive: Potency [1] | Potency [2] | Potency [3] | Potency [4]

CC(C(=O)O)c1ccc(C(=O)c2ccccc2)s1 (stereo unspecified)
inactive: Potency [1] | Potency [2] | Potency [3] | Potency [4]

COCCCN1CCC(NC(=O)c2cc(Cl)c(N)c3c2OCC3)CC1
inactive: Potency [1] | Potency [2] | Potency [3] | Potency [4]

CCCCC(O)/C=C(C)/C=C/C=C/C(=O)N1CCCC1=O (stereo unspecified)
inactive: Potency [1] | Potency [2] | Potency [3] | Potency [4]

CC(=O)CC(c1ccccc1)c1c(O)c2ccccc2oc1=O (stereo unspecified)
inactive: Potency [1] | Potency [2] | Potency [3] | Potency [4]

CC(C)COC(=O)c1ccc(N)cc1
inactive: Potency [1] | Potency [2] | Potency [3] | Potency [4]

NC(=O)NC1N=C([O][Al])NC1=O (stereo unspecified)
inactive: Potency [1] | Potency [2] | Potency [3] | Potency [4]

C[C@](N)(Cc1ccc(O)cc1)C(=O)O
inactive: activity change, negative = inhibition [1] -0.396% [at 5.34 µM] | outcome [2] inactive [at 5.34 µM] | outcome [3] inactive [at 5.34 µM] | activity change, negative = cytotoxicity [4] -24.5% [at 5.34 µM]

CNC[C@H](O)[C@@H](O)[C@H](O)[C@H](O)CO
inactive: Potency [1] | Potency [2] | Potency [3] | Potency [4]

Cc1c(Nc2ncccc2C(=O)O)cccc1C(F)(F)F
inactive: Potency [1] | Potency [2] | Potency [3] | Potency [4]

NC(=O)c1cc[n+](CC2=C(C(=O)[O-])N3C(=O)[C@@H](NC(=O)Cc4cccs4)[C@H]3SC2)cc1
inactive: Potency [1] | Potency [2] | Potency [3] | Potency [4]

CCCCCCCCCCCCCCCCCC(=O)O
inactive: Potency [1] | Potency [2] | Potency [3] | Potency [4]

Cc1oc(=O)oc1CN1CCN(c2cc3c(cc2F)c(=O)c(C(=O)O)c2n3C(C)S2)CC1 (stereo unspecified)
inactive: Potency [1] | Potency [2] | Potency [3] | Potency [4]

O=C(c1ccccc1)C(O)c1ccccc1 (stereo unspecified)
inactive: Potency [1] | Potency [2] | Potency [3] | Potency [4]

COc1ccc(C2CNC(=O)C2)cc1OC1CCCC1 (stereo unspecified)
inactive: Potency [1] | Potency [2] | Potency [3] | Potency [4]

Cc1ccsc1/C=C/C1=NCCCN1C
inactive: Potency [1] | Potency [2] | Potency [3] | Potency [4]

CC(C)(C(=O)c1cccnc1)c1cccnc1
inactive: Potency [1] | Potency [2] | Potency [3] | Potency [4]

CO[C@@]1(NC(=O)CSCC#N)C(=O)N2C(C(=O)O)=C(CSc3nnnn3C)CS[C@@H]21
inactive: Potency [1] | Potency [2] | Potency [3] | Potency [4]

Cc1cc2c(cc1CC(=O)c1sccc1S(=O)(=O)Nc1onc(C)c1Cl)OCO2
inactive: Potency [1] | Potency [2] | Potency [3] | Potency [4]

Nc1ccc(S(=O)(=O)Nc2ccc(Cl)nn2)cc1
inactive: Potency [1] | Potency [2] | Potency [3] | Potency [4]

CC1CCc2c(N3CCC(O)CC3)c(F)cc3c(=O)c(C(=O)O)cn1c23 (stereo unspecified)
inactive: Potency [1] | Potency [2] | Potency [3] | Potency [4]

CCCCCCCCCCCCCCCCO
inactive: Potency [1] | Potency [2] | Potency [3] | Potency [4]

Nc1nc(/C(=C/CC(=O)O)C(=O)N[C@@H]2C(=O)N3C(C(=O)O)=CCS[C@H]23)cs1
inactive: Potency [1] | Potency [2] | Potency [3] | Potency [4]

Nc1nc2[nH]cc(CCc3ccc(C(=O)N[C@@H](CCC(=O)O)C(=O)O)cc3)c2c(=O)[nH]1
inactive: Potency [1] | Potency [2] | Potency [3] | Potency [4]

CCCCCCCN(CC)CCCC(O)c1ccc(NS(C)(=O)=O)cc1 (stereo unspecified)
inactive: Potency [1] | Potency [2] | Potency [3] | Potency [4]

NC(N)=Nc1nc(CSCC/C(N)=N/S(N)(=O)=O)cs1
inactive: Potency [1] | Potency [2] | Potency [3] | Potency [4]

CCOC(=O)c1ccc(O)cc1
inactive: Potency [1] | Potency [2] | Potency [3] | Potency [4]

O=C(O)/C=C(\CC(=O)O)C(=O)O
inactive: Potency [1] | Potency [2] | Potency [3] | Potency [4]

CCCCCCCCCCCCCCCC(=O)OC(C)C
inactive: Potency [1] | Potency [2] | Potency [3] | Potency [4]

CCN(Cc1ccncc1)C(=O)C(CO)c1ccccc1 (stereo unspecified)
inactive: Potency [1] | Potency [2] | Potency [3] | Potency [4]

COc1cc(/C=C/C(=O)O[C@H]2CC[C@]34C[C@]35CC[C@]3(C)[C@@H]([C@H](C)CCC=C(C)C)CC[C@@]3(C)[C@@H]5CC[C@H]4C2(C)C)ccc1O
inactive: Potency [1] | Potency [2] | Potency [3] | Potency [4]

CC(=O)NCCCS(=O)(=O)O
inactive: Potency [1] | Potency [2] | Potency [3] | Potency [4]

NC(=O)c1ccccc1O
inactive: Potency [1] | Potency [2] | Potency [3] | Potency [4]
